Among all 39,000 compounds or so, about 3,300 (8.5%) were called active. The full list was thinned out, with actives kept by preference.
test system: HepG2; assay: cytotoxicity call (relative viability < 0.9); conditions: 10 µM

| SMILES | cytotoxicity call |
| --- | --- |
| COc1ccc(NC(=O)Nc2ccc3c(c2)CC(=O)N([C@H](C)CO)C[C@@H](C)[C@@H](CN(C)Cc2ccc(C(F)(F)F)cc2)O3)cc1 | active |
| Cc1noc(C)c1S(=O)(=O)Nc1ccc2c(c1)C(=O)N([C@@H](C)CO)C[C@@H](C)[C@@H](CN(C)Cc1ccc(Oc3ccccc3)cc1)O2 | inactive |
| C[C@@H]1CN([C@H](C)CO)C(=O)c2cc(NS(=O)(=O)c3ccccc3)ccc2O[C@@H](C)CCCCO[C@@H]1CN(C)Cc1ccc(Cl)c(Cl)c1 | active |
| O=C(C[C@H]1CC=CC[C@H](NC(=O)OCC2c3ccccc3-c3ccccc32)C(=O)OCCNC1=O)NCCO | inactive |
| COCCN1C[C@H]2[C@@H](OC)CCN(S(=O)(=O)c3cn(C)cn3)[C@H]2C1 | inactive |
| O=C(O)CN1CCOC1=O | inactive |
| CC(C)(C)NC(=O)[C@@H]1CN(Cc2cccnc2)CCN1C[C@@H](O)C[C@@H](Cc1ccccc1)C(=O)N[C@@H]1c2ccccc2C[C@@H]1O | inactive |
| NNC(=O)c1ccncc1.Nc1ccc(C(=O)O)c(O)c1 | active |
| CN(C)C(=O)C[C@@H]1CC[C@@H](NC(=O)C2CCOCC2)[C@@H](CO)O1 | inactive |
| C[C@@H]1CN([C@H](C)CO)S(=O)(=O)c2ccc(C#Cc3ccccc3F)cc2O[C@@H]1CN(C)C(=O)Cc1cccnc1 | inactive |
| COc1ccccc1C(=O)Nc1ccc2c(c1)C(=O)N(C)[C@@H]1CC[C@H](CC(=O)NCCc3ccncc3)O[C@H]1CO2 | inactive |
| C[C@H](O)C#Cc1ccc2c(c1)O[C@@H](CN(C)C(=O)C1CCCCC1)[C@H](C)CN([C@@H](C)CO)S2(=O)=O | inactive |
| C[C@@H]1CN([C@H](C)CO)C(=O)c2cc(NC(=O)C3CCCCC3)ccc2O[C@@H](C)CCCCO[C@H]1CN(C)C(=O)c1ccccc1 | inactive |
| COc1ccc(S(=O)(=O)Nc2ccc3c(c2)C(=O)N([C@H](C)CO)C[C@@H](C)[C@H](CN(C)S(=O)(=O)c2ccc(Cl)cc2)OCCCC[C@H](C)O3)cc1 | inactive |
| C[C@@H]1CCCCO[C@H](CN(C)C(=O)NC2CCCCC2)[C@@H](C)CN([C@H](C)CO)C(=O)c2cc(NC(=O)Nc3ccc(C(F)(F)F)cc3)ccc2O1 | inactive |
| C[C@H](CO)N1C[C@H](C)[C@@H](CN(C)S(C)(=O)=O)Oc2ccc(NS(=O)(=O)c3ccc(F)cc3)cc2C1=O | inactive |
| COCC#Cc1cnc2c(c1)C(=O)N([C@@H](C)CO)C[C@@H](C)[C@H](CN(C)S(=O)(=O)c1cccc(OC)c1)O2 | inactive |
| C[C@@H]1CCCCO[C@@H](CN(C)Cc2ccc(Cl)c(Cl)c2)[C@H](C)CN([C@H](C)CO)C(=O)c2cc(NS(=O)(=O)c3ccc(F)cc3)ccc2O1 | active |
| C[C@@H]1CN([C@H](C)CO)C(=O)Cc2cc(NC(=O)Nc3cccc4ccccc34)ccc2O[C@H]1CN(C)C(=O)Nc1ccc(F)cc1 | inactive |
| C[C@H](CO)N1C[C@H](C)[C@@H](CN(C)Cc2ccc(Oc3ccccc3)cc2)Oc2ccc(NS(=O)(=O)c3ccc(Cl)cc3)cc2CC1=O | inactive |
| C[C@@H]1CN([C@@H](C)CO)C(=O)c2cccc(NC(=O)c3ccncc3)c2O[C@@H]1CN(C)S(=O)(=O)c1cccs1 | active |
| CCc1c(C)[nH]c2ncnn2c1=O | inactive |
| C[C@@H]1CN([C@@H](C)CO)C(=O)c2cc(NC(=O)Cc3ccccc3)ccc2O[C@H]1CN(C)Cc1ccc(-c2ccccc2)cc1 | active |

| SMILES | cytotoxicity call |
| --- | --- |
| Cc1noc(C)c1S(=O)(=O)Nc1ccc2c(c1)C(=O)N([C@@H](C)CO)C[C@H](C)[C@H](CN(C)Cc1ccc(C(F)(F)F)cc1)OCCCC[C@@H](C)O2 | active |
| Cc1noc(C)c1NC(=O)N[C@@H]1C=C[C@H](CC(=O)NCCCN(C)C)O[C@@H]1CO | inactive |
| COc1ccc(NC(=O)Nc2ccc3c(c2)C(=O)N([C@@H](C)CO)C[C@@H](C)[C@H](CN(C)Cc2ccc(Cl)c(Cl)c2)OCCCC[C@H](C)O3)cc1 | inactive |
| C[C@H](CO)N1C[C@H](C)[C@@H](CN(C)Cc2ccc(Oc3ccccc3)cc2)Oc2ccc(NC(=O)Nc3cccc4ccccc34)cc2CC1=O | active |
| C[C@@H]1CN([C@H](C)CO)C(=O)c2cccc(NC(=O)c3cnccn3)c2O[C@@H]1CN(C)Cc1ccccc1 | inactive |
| C[C@@H]1CN([C@@H](C)CO)C(=O)Cc2cc(NS(=O)(=O)c3ccccc3)ccc2O[C@@H]1CN(C)S(C)(=O)=O | inactive |
| O=c1nc(NCc2cccnc2)cn[nH]1 | inactive |
| C[C@H]1CCCCO[C@@H](CN(C)CC2CCCCC2)[C@@H](C)CN([C@@H](C)CO)C(=O)c2cc(NC(=O)Nc3ccc4c(c3)OCO4)ccc2O1 | active |
| C[C@H](CO)N1C[C@H](C)[C@H](CN(C)Cc2ccc(-c3ccccc3)cc2)Oc2ccc(NS(=O)(=O)c3ccc(Cl)cc3)cc2CC1=O | inactive |
| C[C@H](CO)N1C[C@H](C)[C@H](CN(C)C(=O)Nc2cccc3ccccc23)Oc2ncc(-c3cccc(C(F)(F)F)c3)cc2C1=O | inactive |
| C[C@H](CO)N1C[C@H](C)[C@@H](CN(C)C(=O)c2cccnc2)Oc2cc(-c3cccc(C#N)c3)ccc2S1(=O)=O | inactive |
| COc1ccc(S(=O)(=O)N(C)C[C@H]2Oc3c(NS(C)(=O)=O)cccc3C(=O)N([C@@H](C)CO)C[C@H]2C)cc1 | inactive |
| NCCCC[C@H](N)C(=O)O | inactive |
| C[C@@H]1CN([C@@H](C)CO)C(=O)c2cc(NC(=O)Cc3ccccc3)ccc2O[C@@H](C)CCCCO[C@@H]1CN(C)Cc1ccccc1 | inactive |
| C[C@@H]1CCCCO[C@@H](CN(C)C(=O)Nc2ccc3c(c2)OCO3)[C@H](C)CN([C@H](C)CO)C(=O)c2cc(NS(=O)(=O)c3ccc(Cl)cc3)ccc2O1 | inactive |
| CCOc1ccn(-c2ccc(F)cc2)c(=O)c1C(=O)Nc1ccc(Oc2ccnc(N)c2Cl)c(F)c1 | inactive |
| O=C(Nc1cc(Cl)cc(Cl)c1O)c1c(O)c(Cl)cc(Cl)c1Cl | inactive |
| CN(C)CC#Cc1ccc([C@@H]2[C@@H](CO)N3C(=O)CN(C(=O)c4cccnc4)C[C@@H]23)cc1 | inactive |
| Cc1ncc(NC(=O)c2ccc(CN3CCN(C)CC3)c(C(F)(F)F)c2)cc1Nc1nccc(-c2cccnc2)n1 | active |
| C[C@H](CO)N1C[C@H](C)[C@@H](CN(C)Cc2ccc(C(=O)Nc3ccccc3N)cc2)Oc2ccc(NC(=O)NC3CCCCC3)cc2CC1=O | inactive |
| O=C(C[C@H]1CC[C@H]2[C@@H](COC[C@@H](O)CN2S(=O)(=O)c2ccc(Cl)cc2)O1)NCc1ccncn1 | inactive |
| COc1cccc(-c2ccc3c(c2)O[C@H](CN(C)Cc2cncnc2)[C@H](C)CN([C@@H](C)CO)S3(=O)=O)c1 | inactive |
| CC(C)CC#Cc1cnc2c(c1)C(=O)N([C@H](C)CO)C[C@@H](C)[C@@H](CN(C)C(=O)c1ccc3c(c1)OCO3)O2 | inactive |

| SMILES | cytotoxicity call |
| --- | --- |
| C[C@@H]1CN([C@H](C)CO)C(=O)Cc2cc(NC(=O)Nc3cccc4ccccc34)ccc2O[C@@H]1CN(C)Cc1ccc(Oc2ccccc2)cc1 | active |
| COc1ccc(S(=O)(=O)Nc2ccc3c(c2)C(=O)N([C@H](C)CO)C[C@H](C)[C@@H](CN(C)CC2CCCCC2)OCCCC[C@H](C)O3)cc1 | inactive |
| C[C@H]1CN([C@@H](C)CO)C(=O)c2cc(C3=CCCC3)cnc2O[C@H]1CN(C)C(=O)c1ccc2c(c1)OCO2 | active |
| Cc1noc(C)c1S(=O)(=O)N(C)C[C@H]1Oc2ccc(NS(C)(=O)=O)cc2C(=O)N([C@H](C)CO)C[C@H]1C | inactive |
| CN(C)CCCNC(=O)C[C@@H]1C=C[C@H](NS(=O)(=O)c2ccccc2)[C@H](CO)O1 | inactive |
| C[C@@H]1CN([C@H](C)CO)C(=O)c2cc(NC(=O)Nc3ccc(F)cc3)ccc2O[C@@H]1CN(C)S(C)(=O)=O | inactive |
| C[C@@H]1CN([C@@H](C)CO)C(=O)c2cc(NC(=O)Nc3cccc4ccccc34)ccc2O[C@@H](C)CCCCO[C@H]1CN(C)Cc1ccncc1 | inactive |
| C[C@@H]1CCCCO[C@H](CN(C)S(=O)(=O)c2cn(C)cn2)[C@@H](C)CN([C@H](C)CO)C(=O)c2cc(NC(=O)c3ccncc3)ccc2O1 | inactive |
| Cc1ccc(S(=O)(=O)N(C)C[C@@H]2Oc3ccc(NC(=O)Cn4cnnn4)cc3CC(=O)N([C@@H](C)CO)C[C@@H]2C)cc1 | inactive |
| C[C@H]1CN([C@@H](C)CO)S(=O)(=O)c2ccc(C#Cc3ccccc3F)cc2O[C@H]1CN(C)C(=O)c1ccc2c(c1)OCO2 | inactive |
| C[C@@H]1CN([C@H](C)CO)C(=O)Cc2cc(NS(=O)(=O)c3ccc(Cl)cc3)ccc2O[C@@H]1CN(C)Cc1ccc(C(F)(F)F)cc1 | inactive |
| COc1ccc(C(N)=S)cn1 | inactive |
| C[C@H]1CN([C@@H](C)CO)C(=O)c2cccc(NC(=O)c3ccc(-c4nccs4)cc3)c2O[C@H]1CN(C)C(=O)Nc1ccc(C(F)(F)F)cc1 | inactive |
| C[C@@H](NCCC(c1ccccc1)c1ccccc1)c1ccccc1 | active |
| COC(=O)c1ccc(Cn2cc(C(=O)NO)nn2)o1 | inactive |
| C[C@H]1CN([C@@H](C)CO)C(=O)c2cc(NS(=O)(=O)c3cccs3)ccc2O[C@H]1CN(C)S(=O)(=O)c1cccs1 | inactive |
| COc1ccc(S(=O)(=O)Nc2ccc3c(c2)C(=O)N([C@@H](C)CO)C[C@@H](C)[C@@H](CN(C)Cc2ccc4c(c2)OCO4)OCCCC[C@H](C)O3)cc1 | inactive |
| COc1ccc(S(=O)(=O)N(C)C[C@@H]2Oc3c(NC(=O)C4CC4)cccc3C(=O)N([C@H](C)CO)C[C@H]2C)cc1 | inactive |
| C[C@H]1CN([C@@H](C)CO)C(=O)c2cc(C#Cc3ccccc3)cnc2O[C@@H]1CN(C)C(=O)CCN1CCCCC1 | active |
| C[C@H]1CN([C@@H](C)CO)C(=O)Cc2cc(NC(=O)Nc3ccccc3)ccc2O[C@@H]1CN(C)Cc1ccc(C(=O)Nc2ccccc2N)cc1 | inactive |
| C[C@@H]1CN([C@@H](C)CO)C(=O)c2cc(NS(=O)(=O)c3ccc(Cl)cc3)ccc2O[C@@H](C)CCCCO[C@@H]1CN(C)S(=O)(=O)c1cccs1 | inactive |
| C[C@@H]1CN([C@H](C)CO)C(=O)c2cc(NS(=O)(=O)c3ccc(F)cc3)ccc2O[C@@H](C)CCCCO[C@H]1CN(C)C(=O)Nc1ccc(F)cc1 | inactive |
